# Laboratory results: PubChem BioAssay (NCATS)
# Records with an inconclusive call do not appear. A call without a number means that no potency is given here. Active and inactive are the calls of the source. Calls follow the shape of the dose curve; as a rule, active = well fitted inhibition curve with a large enough effect; inconclusive = small, poorly fitted or top-dose-only effect, or effect the other way; inactive = flat fitted curve, though single readings scatter.
# Target: ATP-dependent 6-phosphofructokinase (Trypanosoma brucei brucei) (UniProt O15648)
# Sequence (O15648 whole entry, looked up): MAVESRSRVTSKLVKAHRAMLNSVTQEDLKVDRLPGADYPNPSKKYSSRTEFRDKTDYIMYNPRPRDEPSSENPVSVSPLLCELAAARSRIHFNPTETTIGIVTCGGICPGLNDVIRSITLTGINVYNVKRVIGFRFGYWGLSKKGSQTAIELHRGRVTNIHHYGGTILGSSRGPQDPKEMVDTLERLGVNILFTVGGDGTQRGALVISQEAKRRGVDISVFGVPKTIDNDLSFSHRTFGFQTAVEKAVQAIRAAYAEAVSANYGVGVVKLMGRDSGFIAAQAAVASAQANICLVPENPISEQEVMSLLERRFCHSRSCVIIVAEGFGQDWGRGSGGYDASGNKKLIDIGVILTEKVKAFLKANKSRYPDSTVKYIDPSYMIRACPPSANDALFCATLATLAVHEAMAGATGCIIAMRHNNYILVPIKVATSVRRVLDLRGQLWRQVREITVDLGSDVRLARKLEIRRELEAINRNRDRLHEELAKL
# Assay: qHTS Assay to Find Inhibitors of T. brucei phosphofructokinase: hit validation (AID 492961)
# Conditions: T. brucei PFK, ADP-Glo luminescence; series mostly up to 51.4 µM
# Description: NIH Molecular Libraries Probe Production Network [MLPCN] NIH Chemical Genomics Center [NCGC] Grant: 1 R03 MH092153-01 PI Name: Malcolm Walkinshaw, University of Edinburgh NCGC Assay Overview: Various species of the protozoan family Trypanosomatidae are responsible for a range of serious human diseases in tropical and subtropical areas of the world. […] Many of the disorders caused by trypanosomatids are fatal if left untreated, but most currently used drugs are inefficient and toxic. […] Oxidative metabolism involving the mitochondrial tricarboxylic acid cycle and oxidative phosphorylation are repressed in these parasites, and recent RNA interference (RNAi) experiments have shown that even partial depletion of certain individual glycolytic enzymes can lead to the death of cultured parasites. One such glycolytic enzyme, phosphofructokinase (PFK), catalyzes the formation of fructose-1,6-bisphosphate (F1,6BP) and ADP from fructose-6-phosphate (F6P) and ATP, and in many metabolic circumstances makes an important contribution to the control of flux through the glycolytic pathway. As a specific glycolytic target, PFK is particularly attractive as it catalyzes the first irreversible step in glycolysis, and structural and kinetic studies have shown very substantial and essential differences from corresponding host enzymes, allowing for the discovery of parasite-selective inhibitors. The goal of this screen is to find small-molecule inhibitors of T. brucei PFK using a biochemical assay that measures PFK activity as a function of ADP production. A luminescence-based assay for T. brucei PFK activity has been developed which uses luciferase to detect production of ADP. Traditional luciferase-based nucleotide detection reagents rely on ATP production as a direct substrate for the luciferase reaction; however, PFK catalyzes the transfer of a phosphate from ATP to F6P, resulting in the net depletion of ATP. To directly measure the ADP product of the PFK reaction, we used the ADP-Glo detection kit (Promega), which utilizes two separate reactions to 1) deplete all remaining uncatalyzed ATP and 2) convert all remaining ADP to ATP, which is then detected through a traditional luciferase-coupled reaction. Compounds were screened as a concentration-titration series that ranged from 57 uM to 0.7 nM.
# NCGC Assay Protocol Summary: Substrate buffer was dispensed into white, solid 1536-well plates at 3uL/well in 0.1M triethanolamine (TEA) buffer, pH 8.0, containing final concentrations of 5 mM MgCl2, 0.01% Tween20, 0.5 mM fructose-6-phosphate (F6P) and 0.1mM ATP. Then, 23 nL of compounds or DMSO were delivered to each well using a pin tool. One uL T. brucei PFK (0.1M TEA, 0.01% Tween20, 0.1% bovine serum albumin (BSA) and 1.25nM PFK, final concentrations) was then dispensed, and plates were incubated at room temperature for 45 min. The luminescent detection reagent, ADP-Glo (Promega), was then added in two steps: the first reagent, ADP-Glo (which converts remaining uncatalyzed ATP), was added at 2.5uL/well and incubated for ten minutes at room temperature, and the second component, Kinase Detection reagent (which converts ADP to ATP as a substrate for luciferase-based luminescence), was added immediately after at 5uL/well, followed by one final ten minute room temperature incubation. The plates were measured on a ViewLux plate reader for luminescent signal using a clear filter with a one second exposure. The %Activity was determined from the corrected luminescence values. As no specific T. brucei PFK inhibitors have been identified in the literature, 1x (1.25nM) and 0x PFK enzyme controls (untreated) were included to normalize %Activity of identified inhibitors; 0x enzyme values corresponded to 100%Activity (full inhibition), while 1x PFK enzyme values were used to normalize 0%Activity (no inhibition). Concentration-response curves were fitted to the signals arising from the resulting luminescence. […]
# Potency is read from the fitted curve at half-maximal effect.
row,SMILES,Potency
1,c1ccc(C2(c3ccccc3)CC2C2=NCCN2)cc1 (stereo unspecified),inactive
2,O=[N+]([O-])c1ccc([As](=O)(O)O)cc1,inactive
3,COC(C)(C)CCCC(C)C/C=C/C(C)=C/C(=O)OC(C)C (stereo unspecified),inactive
4,CC(=O)OCC1=C(C(=O)O)N2C(=O)[C@@H](N)[C@@H]2SC1,inactive
5,CCCCCCCCCC(CC)c1ccc(S(=O)(=O)O)cc1 (stereo unspecified),inactive
6,C#CC1(O)CCC2C3CCC4=CC(=O)CCC4(C)C3CCC21C (stereo unspecified),inactive
7,NC1=NC(=O)N2CC12 (stereo unspecified),inactive
8,CN(C)[C@@H]1C(=O)C(C(N)=O)=C(O)[C@@]2(O)C(=O)C3=C(O)c4c(O)cccc4[C@@](C)(O)[C@H]3[C@H](O)[C@@H]12,inactive
9,C=CCN1CC[C@]23CCCCC2[C@H]1Cc1ccc(O)cc13 (stereo partly specified),inactive
10,NC(=O)CN1CC(O)CC1=O (stereo unspecified),inactive
11,O=C(O)COc1ccccc1,inactive
12,Cc1ccc(Cl)c(O)c1,inactive
13,CC(=O)[O][Hg][c]1ccccc1,7.94 µM (active)
14,CC(C)NC(C)Cc1ccc(I)cc1 (stereo unspecified),inactive
15,C1CCC(NC2CCCCC2)CC1,inactive
16,CC[N+]1(CCOC(=O)C(O)(c2ccccc2)c2ccccc2)CCCCC1,inactive
17,CCCN1CCC[C@H](c2cccc(O)c2)C1,inactive
18,CCCCCCCCCCCCCCCC[N+](C)(C)C,inactive
19,C[C@]12CCC(=O)C(O)=C1CC[C@@H]1[C@H]3CCC(=O)[C@@]3(C)CC[C@@H]12,inactive
20,O=C(O)C(Cl)Cl,inactive
21,Cc1cc(O)ccc1Cl,inactive
